Results reported in PubChem BioAssay (NCATS).
Inconclusive results are not listed. Unmarked numbers belong to inactive results. Calls of active or inactive are those of the source. The call rests on the fitted dose curve; in most records, active means well fitted cell-killing curve with a large enough effect; inconclusive means small, poorly fitted or top-dose-only effect, or effect the other way; inactive means no such curve, though single readings can be large or run the other way.

Assay: Quantitative High-Throughput drug screen in 47 multiple myeloma cell lines against the NCATS MIPE library collection: SKMM1_PLB cell viability assay (AID 1919863)
Conditions: SKMM1 myeloma viability, CellTiter-Glo ATP, 48 h; viability: hits give low values
Outline: (§1)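 Inhibition of viability over 48 h was scored by ATP content (CellTiter-Glo) in 500-cell wells. Zero and full viability were defined by media-only and DMSO-only wells.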
Further: nearly all actives have a fitted effect of over 35% in size.
Potency means the concentration at half of the fitted maximal effect.

Compound | Potency | viability
Cc1cn(-c2cc(NC(=O)c3ccc(C)c(Nc4nccc(-c5cccnc5)n4)c3)cc(C(F)(F)F)c2)cn1 | 26.4 µM (active) | –
COc1ccc(OC)c(-c2nnc3ccc(-c4ccc(OC)c(O[C@@H]5CCOC5)c4)nn23)c1 | 18.7 µM (active) | –
CNC(=O)c1ccc(-c2cnc3ncc(Cc4ccc5ncccc5c4)n3n2)cc1F | – | 133%
CC(=O)c1c(C)c2cnc(Nc3ccc(N4CCNCC4)cn3)nc2n(C2CCCC2)c1=O | 16.6 µM (active) | –
COc1cc(C)c(Sc2cnc(NC(=O)c3ccc(CNC(C)C(C)C)cc3)s2)cc1C(=O)N1CCN(C(C)=O)CC1 (centres undefined) | 18.7 µM (active) | –
COC(=O)C1=C(C)NC(C)=C(C(=O)OCCN2CCN(C(c3ccccc3)c3ccccc3)CC2)C1c1cccc([N+](=O)[O-])c1 (centres undefined) | – | 126%
COc1cc2c(cc1-c1c(C)noc1C)ncc1[nH]c(=O)n([C@H](C)c3ccccn3)c12 | 0.743 µM (active) | –
Nc1ccc(C(=O)c2cc3c(ccc4ccccc43)[nH]2)cc1 | 2.96 µM (active) | –
Nc1ncnc2c1c(-c1cnc3[nH]ccc3c1)nn2C1CCCC1 | 4.69 µM (active) | –
CNc1nccc(-c2cccnc2Oc2cc(C(=O)Nc3cccc(C(F)(F)F)c3)ccc2C)n1 | 18.7 µM (active) | –
COc1cc(=C2C=c3ccccc3=N2)[nH]c1=Cc1[nH]c(C)cc1C | 4.18 µM (active) | –
Nc1ccn([C@@H]2CS[C@H](CO)O2)c(=O)n1 | – | 127%
O=C(O)Cn1nnc(-c2cc(N3CCC(Oc4cc(F)ccc4Br)CC3)no2)n1 | – | 126%
C[C@@]12O[C@@H](C[C@]1(O)CO)n1c3ccccc3c3c4c(c5c6ccccc6n2c5c31)CNC4=O | 5.26 µM (active) | –
CN1CCN(c2cc(C(=O)Nc3ccc4c(c3)-c3c(c(C(N)=O)nn3-c3ccc(F)cc3)CC4)c(Cl)cn2)CC1 | 26.4 µM (active) | –
CCCCc1nc2cc(C=CC(=O)NO)ccc2n1CCN(CC)CC | 0.59 µM (active) | –
Cn1c(CNc2ccc(C(=N)N)cc2)nc2cc(C(=O)N(CCC(=O)O)c3ccccn3)ccc21 | – | 127%
CC(C)c1ccc(Cn2ccc3c4c(N)nc(NC5CC5)nc4ccc32)cc1 | 11.8 µM (active) | –
O=C(C=Cc1cccnc1)NCCCCC1CCN(C(=O)c2ccccc2)CC1 | 0.059 µM (active) | –
O=C(O)c1ccc2c(c1)nc(Nc1cccc(Cl)c1)c1ccncc12 | 10.5 µM (active) | –
CC1=C(CO)C(=O)O[C@@H]([C@@H](C)[C@H]2CC[C@H]3[C@@H]4C[C@H]5O[C@]56[C@@H](O)C=CC(=O)[C@]6(C)[C@@H]4CC[C@]23C)C1 | 0.296 µM (active) | –
Cc1cc(Nc2nc(N[C@@H](C)c3ccc(F)cc3)c(C#N)cc2F)n[nH]1 | 1.05 µM (active) | –

Assay: Quantitative High-Throughput drug screen in 47 multiple myeloma cell lines against the NCATS MIPE library collection: U266_ATCC cell viability assay (AID 1919864);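 on viability (% of DMSO control): 0% = media-only wells without cells and 100% = DMSO-only wells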
Conditions: U266 myeloma viability, CellTiter-Glo ATP luminescence, 48 h; series mostly up to 45.8 µM; viability (% of DMSO control): at the top concentration
Outline: as §1

Compound | viability (% of DMSO control) | Potency
Cc1cn(-c2cc(NC(=O)c3ccc(C)c(Nc4nccc(-c5cccnc5)n4)c3)cc(C(F)(F)F)c2)cn1 | 136% | –
COc1ccc(OC)c(-c2nnc3ccc(-c4ccc(OC)c(O[C@@H]5CCOC5)c4)nn23)c1 | – | 7.43 µM (active)
CNC(=O)c1ccc(-c2cnc3ncc(Cc4ccc5ncccc5c4)n3n2)cc1F | 122% | –
Cc1nc2ccc(CN(C)c3ccc(C(=O)N[C@@H](CCC(=O)O)C(=O)O)s3)cc2c(=O)[nH]1 | – | 11.8 µM (active)
CC(=O)c1c(C)c2cnc(Nc3ccc(N4CCNCC4)cn3)nc2n(C2CCCC2)c1=O | – | 20.9 µM (active)
COc1cc(C)c(Sc2cnc(NC(=O)c3ccc(CNC(C)C(C)C)cc3)s2)cc1C(=O)N1CCN(C(C)=O)CC1 (centres undefined) | – | 23.5 µM (active)
COC(=O)C1=C(C)NC(C)=C(C(=O)OCCN2CCN(C(c3ccccc3)c3ccccc3)CC2)C1c1cccc([N+](=O)[O-])c1 (centres undefined) | 127% | –
COc1cc2c(cc1-c1c(C)noc1C)ncc1[nH]c(=O)n([C@H](C)c3ccccn3)c12 | – | 18.7 µM (active)
CC(=O)Nc1nc(C)c(-c2ccc(Cl)c(S(=O)(=O)NCCO)c2)s1 | – | 6.62 µM (active)
Nc1ccc(C(=O)c2cc3c(ccc4ccccc43)[nH]2)cc1 | – | 14.8 µM (active)
Nc1nc(NCCNc2ncc(-n3ccnc3)c(-c3ccc(Cl)cc3Cl)n2)ccc1[N+](=O)[O-] | 113% | –
Nc1ncnc2c1c(-c1cnc3[nH]ccc3c1)nn2C1CCCC1 | – | 14.8 µM (active)
CNc1nccc(-c2cccnc2Oc2cc(C(=O)Nc3cccc(C(F)(F)F)c3)ccc2C)n1 | – | 16.6 µM (active)
COc1cc(=C2C=c3ccccc3=N2)[nH]c1=Cc1[nH]c(C)cc1C | – | 5.26 µM (active)
O=C(O)Cn1nnc(-c2cc(N3CCC(Oc4cc(F)ccc4Br)CC3)no2)n1 | 138% | –
Cn1cc(-c2[nH]c3cc(NC(=O)[C@H](N)C4CCCCC4)cc4c3c2C=NNC4=O)cn1 | – | 18.7 µM (active)
C[C@@]12O[C@@H](C[C@]1(O)CO)n1c3ccccc3c3c4c(c5c6ccccc6n2c5c31)CNC4=O | – | 2.09 µM (active)
CN1CCN(c2cc(C(=O)Nc3ccc4c(c3)-c3c(c(C(N)=O)nn3-c3ccc(F)cc3)CC4)c(Cl)cn2)CC1 | – | 2.96 µM (active)
CCCCc1nc2cc(C=CC(=O)NO)ccc2n1CCN(CC)CC | – | 0.935 µM (active)
Cn1c(CNc2ccc(C(=N)N)cc2)nc2cc(C(=O)N(CCC(=O)O)c3ccccn3)ccc21 | 113% [at 23.2 µM] | –
CC(C)c1ccc(Cn2ccc3c4c(N)nc(NC5CC5)nc4ccc32)cc1 | – | 13.2 µM (active)
N#Cc1c(O)c2c(-c3ccc(-c4ccccc4O)cc3)csc2[nH]c1=O | 147% | –
O=C(C=Cc1cccnc1)NCCCCC1CCN(C(=O)c2ccccc2)CC1 | – | 18.7 µM (active)
O=C(O)c1ccc2c(c1)nc(Nc1cccc(Cl)c1)c1ccncc12 | – | 5.26 µM (active)
Cc1ccc2nc(NC(=O)CSc3nc4c(c(=O)n3-c3ccccc3)SCC4)sc2c1 | – | 20.9 µM (active)
CC1=C(CO)C(=O)O[C@@H]([C@@H](C)[C@H]2CC[C@H]3[C@@H]4C[C@H]5O[C@]56[C@@H](O)C=CC(=O)[C@]6(C)[C@@H]4CC[C@]23C)C1 | – | 0.264 µM (active)
Cc1cc(Nc2nc(N[C@@H](C)c3ccc(F)cc3)c(C#N)cc2F)n[nH]1 | – | 16.6 µM (active)
